From PubChem BioAssay (Tox21)
Values without a mark were called inactive. Records with an inconclusive call do not appear. A call without a number means that no potency is given here. Calls of active or inactive are those of the source. Unless noted, calls come from the whole dose curve; as a rule, active = well fitted curve in the direction sought with a large enough effect in the repeat runs; inconclusive = weak or mixed curves; inactive = no such curve, though single readings can be large; an effect the other way counts as inactive or inconclusive.

Experiments:
[1] = A CellTox Green Cytotoxicity Assay to monitor cytotoxicity in HEK293 cells - 32 hour (AID 1224881); note: nearly all actives have a fitted effect of over 40% in size; note: potency is the fitted concentration of half-maximal effect
Summary of the method: (§1)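 Dead-cell fluorescence measured kinetically: asymmetric cyanine dye, HEK293, 600 cells/well, 5 h settle, 23 nL cpd/DMSO, 37 C, reads 0–40 h every 8 h.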

[2] = A CellTox Green Cytotoxicity Assay to monitor cytotoxicity in HepG2 cells - 0 hour (AID 1224882); note: nearly all actives have a fitted effect of over 35% in size
Summary of the method: (§2)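 First, HepG2 cells (600/well) mixed with reagent were plated; second, after 5 h at 37 C they received compounds via pintool; third, fluorescence was measured at 0 h through 40 h at 8 h intervals.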

[3] = qHTS RealTime-Glo MT Cell Viability Assay in HepG2 cells - 16 hour (AID 1224885); note: nearly all actives have a fitted effect of over 50% in size
Summary of the method: (§3)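 Tox21 10K library screened in qHTS format on HepG2 cells carrying RealTime-Glo reagents. Compounds were added after a 5 h preincubation, and the luminescent signal from continuous culture was measured repeatedly during 40 h treatment.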

[4] = qHTS RealTime-Glo MT Cell Viability Assay in HEK293 cells - 24 hour (AID 1224886); note: nearly all actives have a fitted effect of over 50% in size; note: potency is the fitted concentration of half-maximal effect
Summary of the method: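 Luminescence generated by NanoLuc from substrate produced by living HEK293 cells served as the viability signal. Each value reflects the reading at its stated time point during continuous 40 h compound exposure at 37 C.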

[5] = A CellTox Green Cytotoxicity Assay to monitor cytotoxicity in HEK293 cells - 16 hour (AID 1224888); note: nearly all actives have a fitted effect of over 35% in size; note: potency is the fitted concentration of half-maximal effect
Summary of the method: as §1

[6] = qHTS RealTime-Glo MT Cell Viability Assay in HepG2 cells - 0 hour (AID 1224889); note: nearly all actives have a fitted effect of over 50% in size
Summary of the method: as §3

[7] = A CellTox Green Cytotoxicity Assay to monitor cytotoxicity in HepG2 cells - 8 hour (AID 1224890); note: nearly all actives have a fitted effect of over 45% in size
Summary of the method: as §2

[8] = qHTS assay to identify small molecule antagonists of the estrogen receptor alpha (ER-alpha) signaling pathway using the BG1 cell line in the presence of 0.1 nM 17-beta-estradiol - cell viability counter screen (AID 1259241); note: nearly all actives have a fitted effect of over 40% in size
Summary of the method: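 Following 5 days in phenol red-free medium with charcoal-stripped serum, VM7Luc4E2 cells received test compounds alongside 0.1 nM 17beta-estradiol (final) at 37C for 22 hr. Live cells were then quantified via protease-substrate fluorescence.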

[9] = qHTS assay to identify small molecule antagonists of the androgen receptor (AR) signaling pathway using the MDA cell line in the presence of 0.5 nM R1881 - cell viability counter screen (AID 1259242); note: nearly all actives have a fitted effect of over 45% in size
Summary of the method: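 qHTS format. MDA-kb2 (MMTV-luc, AR/GR responsive) + cpd + 0.5 nM R1881 final, 16 hr 37C/0% CO2 → CellTiter-Fluor 30 min → fluorescence intensity.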

[10] = qHTS assay to identify small molecule phospholipidosis (PLD) inducers (AID 1259344; active = well fitted curve in the direction sought with a large enough effect; an effect the other way counts as inactive or inconclusive)
Summary of the method: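 Read-out is LipidTOX Red fluorescence (ex 595/em 615) imaged in HepG2 cells after 24 h compound exposure at 37 C, with Hoechst nuclear counterstain (ex 352/em 461) allowing per-cell normalisation.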

[11] = qHTS assay to identify small molecule HDAC inhibitors (AID 1259364); note: potency is the fitted concentration of half-maximal effect;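 note: wild-type HCT-116 cells with endogenous class I/II HDAC activity; nearly all actives have a fitted effect of over 45% in size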
Summary of the method: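 Quantitative high-throughput format: overnight-seeded HCT-116 cells got compounds for 2 hr at 37C; HDAC-Glo I/II reagent added, 30 min RT, luminescence measured.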

[12] = qHTS assay to identify small molecule HDAC inhibitors - cell viability counter screen (AID 1259365); note: series mostly up to about 92 µM; nearly all actives have a fitted effect of over 50% in size
Summary of the method: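 HCT-116 wild-type, overnight attachment; 2hr drug exposure, 37C; CellTiter-Glo luminescent ATP readout after 30min RT.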

[13] = qHTS assay to identify small molecule agonists of the sonic hedgehog signaling (Shh) pathway - cell viability counter screen (AID 1259366); note: nearly all actives have a fitted effect of over 50% in size
Summary of the method: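 Compounds in DMSO were pin-transferred onto 3T3 Gli1-Luc cells that had settled 4hr; plates then stood 24hr at 37C and 5% CO2. One hour before the end, CellTiter-Fluor was added and fluorescence recorded.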

[14] = qHTS assay to identify small molecule antagonists of the sonic hedgehog signaling (Shh) pathway - cell viability counter screen (AID 1259367); note: nearly all actives have a fitted effect of over 55% in size
Summary of the method: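 Fluorescence read-out (CellTiter-Fluor, 1 hr at 37C) taken after 23 hr compound treatment of 3T3 Gli1-Luc cells stimulated with conditioned medium. Cells were seeded at 2,000 per well and pre-incubated 4 hr.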

[15] = A CellTox Green Cytotoxicity Assay to monitor cytotoxicity in HEK293 cells - 8 hour (AID 1224884); note: nearly all actives have a fitted effect of over 35% in size
Summary of the method: as §1

[16] = qHTS RealTime-Glo MT Cell Viability Assay in HEK293 cells - 8 hour (AID 1224887); note: nearly all actives have a fitted effect of over 50% in size; note: potency is the fitted concentration of half-maximal effect
Summary of the method: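 600 HEK293 cells per well, dispensed already mixed with RealTime-Glo MT reagents. Compound dosing came 5 h later. The same wells were read for luminescence at 0, 8, 16, 24, 32 and 40 h of exposure at 37 C.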

[17] = qHTS assay to identify small molecule agonists of the sonic hedgehog signaling (Shh) pathway (AID 1259368; calls by dose curve;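 note: NIH/3T3-derived 3T3Gli1-Luc cells carrying a stable Gli1-driven firefly luciferase reporter; series mostly up to about 92 µM; nearly all actives have a fitted effect of over 15% in size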)
Summary of the method: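 Quantitative high-throughput format using a Gli1-driven firefly luciferase reporter line derived from NIH/3T3 cells. After a 24 hr compound treatment at 37 C and 5% CO2, luminescence reported Gli1 response element activity.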

[18] = A CellTox Green Cytotoxicity Assay to monitor cytotoxicity in HepG2 cells - 32 hour (AID 1224883); note: nearly all actives have a fitted effect of over 50% in size; note: potency is the fitted concentration of half-maximal effect
Summary of the method: as §2

[19] = target: Androgen receptor (Homo sapiens) (UniProt P10275); test: qHTS assay to identify small molecule antagonists of the androgen receptor (AR) signaling pathway using the MDA cell line in the presence of 0.5 nM R1881 (AID 1259243); note: nearly all actives have a fitted effect of over 50% in size
Sequence of Androgen receptor (Homo sapiens) (P10275 whole entry, looked up): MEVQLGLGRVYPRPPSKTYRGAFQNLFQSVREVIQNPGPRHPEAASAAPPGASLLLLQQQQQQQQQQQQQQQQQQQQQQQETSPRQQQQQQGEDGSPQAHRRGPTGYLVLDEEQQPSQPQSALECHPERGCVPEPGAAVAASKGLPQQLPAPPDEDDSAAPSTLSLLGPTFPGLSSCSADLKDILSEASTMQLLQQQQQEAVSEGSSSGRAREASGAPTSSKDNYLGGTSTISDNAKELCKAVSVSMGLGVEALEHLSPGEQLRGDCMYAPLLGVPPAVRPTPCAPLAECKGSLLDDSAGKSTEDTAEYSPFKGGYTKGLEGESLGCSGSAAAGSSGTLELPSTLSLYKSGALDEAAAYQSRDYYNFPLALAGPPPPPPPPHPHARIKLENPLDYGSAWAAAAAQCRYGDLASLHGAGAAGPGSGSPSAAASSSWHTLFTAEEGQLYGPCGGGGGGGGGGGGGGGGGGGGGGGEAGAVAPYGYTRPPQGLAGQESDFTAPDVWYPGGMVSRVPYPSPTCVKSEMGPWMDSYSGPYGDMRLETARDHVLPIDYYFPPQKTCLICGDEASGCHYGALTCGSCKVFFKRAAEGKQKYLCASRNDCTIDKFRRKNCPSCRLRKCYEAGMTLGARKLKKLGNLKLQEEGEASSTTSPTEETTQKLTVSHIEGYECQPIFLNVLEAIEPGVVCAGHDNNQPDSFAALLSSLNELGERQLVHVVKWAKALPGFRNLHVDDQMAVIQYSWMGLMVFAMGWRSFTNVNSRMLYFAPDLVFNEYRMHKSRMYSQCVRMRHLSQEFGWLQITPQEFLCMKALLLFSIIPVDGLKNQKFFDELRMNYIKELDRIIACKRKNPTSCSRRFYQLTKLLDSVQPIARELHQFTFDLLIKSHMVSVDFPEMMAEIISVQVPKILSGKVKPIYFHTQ
Summary of the method: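 Antagonist mode quantitative HTS in MDA-kb2 MMTV-luciferase cells, agonist R1881 at 0.5 nM final, 16 hr exposure at 37C and 0% CO2, luminescent detection.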

[20] = target: Estrogen receptor (Homo sapiens) (UniProt P03372); test: qHTS assay to identify small molecule antagonists of the estrogen receptor alpha (ER-alpha) signaling pathway using the BG1 cell line in the presence of 0.1 nM 17-beta-estradiol (AID 1259244); note: nearly all actives have a fitted effect of over 50% in size; note: potency is the fitted concentration of half-maximal effect
Sequence of Estrogen receptor (Homo sapiens) (P03372 whole entry, looked up): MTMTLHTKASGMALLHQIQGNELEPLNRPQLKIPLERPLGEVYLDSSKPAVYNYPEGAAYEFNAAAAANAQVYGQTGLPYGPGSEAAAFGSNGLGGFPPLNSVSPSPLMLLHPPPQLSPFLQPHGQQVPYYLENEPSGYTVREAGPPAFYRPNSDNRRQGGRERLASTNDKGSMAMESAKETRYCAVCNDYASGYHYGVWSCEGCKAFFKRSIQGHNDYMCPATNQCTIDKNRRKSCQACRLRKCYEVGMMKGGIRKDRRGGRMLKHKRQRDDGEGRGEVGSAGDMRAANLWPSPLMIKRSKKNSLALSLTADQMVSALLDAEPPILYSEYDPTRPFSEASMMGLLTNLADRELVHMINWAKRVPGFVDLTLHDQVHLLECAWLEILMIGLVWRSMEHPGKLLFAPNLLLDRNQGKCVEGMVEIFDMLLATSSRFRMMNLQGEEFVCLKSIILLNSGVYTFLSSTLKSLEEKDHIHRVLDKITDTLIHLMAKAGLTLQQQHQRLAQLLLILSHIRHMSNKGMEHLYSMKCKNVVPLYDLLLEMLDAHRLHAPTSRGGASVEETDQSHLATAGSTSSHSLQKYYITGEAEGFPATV
Summary of the method: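 Reporter is a stably transfected luciferase under four estrogen responsive elements in VM7Luc4E2 cells expressing native full-length ER-alpha; inhibition of 0.1 nM (final) 17beta-estradiol-driven signal over 22 h is read by luminescence.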

Compound	Potency [1]	outcome [2]	Potency [3]	Potency [4]	Potency [5]	Potency [6]	Potency [7]	outcome [8]	outcome [9]	outcome [10]	Potency [11]	outcome [12]	Potency [13]	Potency [14]	Potency [15]	Potency [16]	outcome [17]	Potency [18]	Potency [19]	Potency [20]
CC(C)CC(N(C)C)C1(c2ccc(Cl)cc2)CCC1 (centres undefined)	23.9 µM (active)	inactive	inactive	inactive	21.3 µM (active)	inactive	inactive	inactive	inactive	inactive	inactive	inactive	inactive	inactive	–	–	–	–	–	–
CC(CC(C#N)(c1ccccc1)c1ccccc1)N(C)C (centres undefined)	inactive	inactive	inactive	–	inactive	inactive	inactive	inactive	inactive	–	inactive	inactive	–	–	inactive	inactive	inactive	–	–	–
COC(=O)C(c1ccccc1)C1CCCCN1 (centres undefined)	inactive	–	inactive	inactive	inactive	inactive	inactive	inactive	inactive	inactive	inactive	inactive	inactive	inactive	inactive	inactive	inactive	inactive	inactive	inactive
COc1ncc(F)c2nc(S(=O)(=O)Nc3c(F)cccc3F)nn12	13.9 µM (active)	inactive	–	inactive	–	inactive	–	inactive	inactive	–	inactive	inactive	inactive	inactive	–	inactive	inactive	inactive	inactive	inactive
NC(=O)c1cc([N+](=O)[O-])cc([N+](=O)[O-])c1	inactive	–	inactive	inactive	inactive	inactive	inactive	inactive	inactive	inactive	inactive	inactive	inactive	inactive	inactive	inactive	–	inactive	–	inactive
ClCC(Cl)Cl	inactive	inactive	inactive	inactive	inactive	inactive	–	inactive	inactive	–	inactive	inactive	inactive	inactive	–	inactive	inactive	inactive	–	–
CC1(C)COP(Oc2ccccc2)OC1	inactive	–	inactive	inactive	inactive	inactive	–	inactive	inactive	–	inactive	inactive	–	inactive	inactive	inactive	inactive	inactive	inactive	–
COP(=S)(OC)Oc1ccc(S(N)(=O)=O)cc1	inactive	inactive	–	inactive	inactive	–	inactive	inactive	inactive	inactive	inactive	–	–	inactive	–	inactive	inactive	inactive	–	–
CCCCc1c(C)nc(NCC)[nH]c1=O	inactive	inactive	inactive	–	inactive	inactive	inactive	inactive	inactive	–	inactive	inactive	–	inactive	inactive	21.9 µM (active)	inactive	–	–	inactive
CC1COC2(c3ccccc3Cl)c3cc(Cl)ccc3NC(=O)CN12 (centres undefined)	inactive	inactive	inactive	–	inactive	inactive	inactive	inactive	–	–	inactive	inactive	inactive	inactive	inactive	inactive	inactive	–	inactive	–
CCCCOC(=O)[C@@H](C)Oc1ccc(Oc2ccc(C#N)cc2F)cc1	inactive	inactive	–	–	inactive	inactive	–	inactive	inactive	–	inactive	inactive	–	–	inactive	12.2 µM (active)	inactive	inactive	–	inactive
CC(N)=S	inactive	–	inactive	inactive	–	–	inactive	inactive	inactive	–	–	–	inactive	inactive	inactive	inactive	–	inactive	–	–
C[C@H]1CCC[C@H](O)CCCCCc2cc(O)cc(O)c2C(=O)O1	inactive	inactive	inactive	–	inactive	–	inactive	inactive	inactive	inactive	inactive	inactive	–	–	inactive	27.7 µM (active)	inactive	–	–	–
COc1ccc(C(=O)N2CCCC2=O)cc1	inactive	inactive	–	inactive	inactive	inactive	inactive	inactive	inactive	inactive	inactive	–	–	inactive	inactive	inactive	–	–	–	–
CCOC(=O)N(C)C(=O)CSP(=S)(OCC)OCC	inactive	inactive	inactive	inactive	inactive	–	inactive	inactive	inactive	–	inactive	inactive	inactive	inactive	–	inactive	inactive	inactive	–	–
C#CCN1C(=O)COc2cc(F)c(N3C(=O)C4=C(CCCC4)C3=O)cc21	inactive	–	inactive	inactive	–	inactive	inactive	inactive	inactive	–	–	inactive	inactive	inactive	inactive	inactive	–	inactive	inactive	–
COc1cccc2c1cc([N+](=O)[O-])c1c(C(=O)O)cc3c(c12)OCO3	inactive	inactive	inactive	3.09 µM (active)	inactive	–	inactive	–	–	–	inactive	–	–	–	inactive	inactive	–	–	–	6.86 µM (active)
c1cc[c]([Hg][c]2ccccc2)cc1	38.9 µM (active)	–	inactive	34.7 µM (active)	inactive	inactive	inactive	inactive	inactive	–	2.43 µM (active)	inactive	inactive	–	inactive	–	inactive	49 µM (active)	–	inactive
ClC(Cl)C(Cl)Cl	inactive	inactive	inactive	inactive	inactive	inactive	inactive	inactive	inactive	–	–	inactive	inactive	–	inactive	inactive	inactive	–	–	–
